Assay results from PubChem BioAssay AID1159580 (chemical genetic matrix, 2015).
Hit rate of the full screen: of about 5,500 compounds, about 2,000 (36%) were called active. About 18% were inconclusive and are not listed. No stated cut-off is given here; in the data, active means normalized growth mostly below about 0.91 (no sharp cut-off); inconclusive means no clear call, values can overlap the other calls; inactive means mostly above about 0.92. The list shows a part of the results.

Test: chemical genetic growth profiling, strain panel (AID 1159580);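 further: tested at 20 µM; growth read once vehicle control cultures reached saturation at 30 °C; 1 = growth at the plate median or of vehicle wells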
Conditions: growth OD

Measured: normalized growth

C[C@H](CCC(=O)O)[C@H]1CCC2C3C(CC[C@@]21C)[C@@]1(C)CC[C@@H](O)C[C@H]1C[C@@H]3O (stereo partly specified)
inactive: S. cerevisiae deletion strains, locus YKL068W, stronger effect = lower value 0.989 | S. cerevisiae deletion strains, locus YKL085W, strain MDH1 (second series), stronger effect = lower value 0.953 | S. cerevisiae deletion strains, locus YKL085W, strain MDH1, stronger effect = lower value 0.953 | S. cerevisiae deletion strains, locus YKL160W, strain elf1, stronger effect = lower value 0.977 | S. cerevisiae deletion strains, locus YKL190W, strain CNB1, stronger effect = lower value 0.99 | S. cerevisiae deletion strains, locus YKR001C, strain vps1, stronger effect = lower value 0.963 | S. cerevisiae deletion strains, locus YKR026C, strain gcn3, stronger effect = lower value 0.997 | S. cerevisiae deletion strains, locus YKR091W, strain srl3, stronger effect = lower value 0.99 | S. cerevisiae deletion strains, locus YLL001W, strain dnm1, stronger effect = lower value 0.953 | S. cerevisiae deletion strains, locus YLL026W, stronger effect = lower value 0.987 | S. cerevisiae deletion strains, locus YLL041C, strain sdh2, stronger effect = lower value 1 | S. cerevisiae deletion strains, locus YLR027C, strain aat2, stronger effect = lower value 0.983 | S. cerevisiae deletion strains, locus YLR039C, strain RIC1, stronger effect = lower value 0.828 | S. cerevisiae deletion strains, locus YLR058C, strain SHM2, stronger effect = lower value 0.984 | S. cerevisiae deletion strains, locus YLR102C, strain apc9, stronger effect = lower value 0.972 | S. cerevisiae deletion strains, locus YLR113W, strain HOG1, stronger effect = lower value 0.937 | S. cerevisiae deletion strains, locus YLR221C, strain rsa3, stronger effect = lower value 1.05 | S. cerevisiae deletion strains, locus YLR258W, strain gsy2, stronger effect = lower value 1.02 | S. cerevisiae deletion strains, locus YLR262C, strain YPT6, stronger effect = lower value 0.776 | S. cerevisiae deletion strains, locus YLR268W, strain sec22, stronger effect = lower value 0.929 | S. cerevisiae deletion strains, locus YLR320W, strain mms22, stronger effect = lower value 1.03 | S. cerevisiae deletion strains, locus YLR330W, strain CHS5, stronger effect = lower value 0.996 | S. cerevisiae deletion strains, locus YLR342W, strain FKS1 (second series), stronger effect = lower value 0.965 | S. cerevisiae deletion strains, locus YLR342W, strain FKS1, stronger effect = lower value 0.946 | S. cerevisiae deletion strains, locus YLR357W, strain rsc2, stronger effect = lower value 1.06 | S. cerevisiae deletion strains, locus YLR370C, strain arc18, stronger effect = lower value 0.964 | S. cerevisiae deletion strains, locus YLR371W, strain rom2, stronger effect = lower value 0.987 | S. cerevisiae deletion strains, locus YLR384C, strain iki3, stronger effect = lower value 0.967 | S. cerevisiae deletion strains, locus YLR418C, strain cdc73, stronger effect = lower value 0.965 | S. cerevisiae deletion strains, locus YML016C, strain PPZ1, stronger effect = lower value 0.978 | S. cerevisiae deletion strains, locus YML032C, strain rad52, stronger effect = lower value 0.95 | S. cerevisiae deletion strains, locus YML120C, strain ndi1, stronger effect = lower value 0.962 | S. cerevisiae deletion strains, locus YML124C, strain tub3, stronger effect = lower value 0.986 | S. cerevisiae deletion strains, locus YMR058W, strain fet3, stronger effect = lower value 0.997 | S. cerevisiae deletion strains, locus YMR078C, strain ctf18, stronger effect = lower value 0.972 | S. cerevisiae deletion strains, locus YMR125W, strain sto1, stronger effect = lower value 1.03 | S. cerevisiae deletion strains, locus YMR129W, stronger effect = lower value 0.988 | S. cerevisiae deletion strains, locus YMR205C, strain PFK2, stronger effect = lower value 0.985 | S. cerevisiae deletion strains, locus YMR223W, strain ubp8, stronger effect = lower value 1 | S. cerevisiae deletion strains, locus YMR231W, strain pep5, stronger effect = lower value 0.959 | S. cerevisiae deletion strains, locus YMR263W, strain SAP30, stronger effect = lower value 1 | S. cerevisiae deletion strains, locus YMR307W, strain GAS1, stronger effect = lower value 0.88 | S. cerevisiae deletion strains, locus YNL067W, strain RPL9B, stronger effect = lower value 0.972 | S. cerevisiae deletion strains, locus YNL071W, strain lat1, stronger effect = lower value 1.01 | S. cerevisiae deletion strains, locus YNL128W, strain TEP1, stronger effect = lower value 0.99 | S. cerevisiae deletion strains, locus YNL153C, strain GIM3, stronger effect = lower value 1 | S. cerevisiae deletion strains, locus YNL183C, strain NPR1, stronger effect = lower value 0.921 | S. cerevisiae deletion strains, locus YNL209W, strain ssb2, stronger effect = lower value 1.01 | S. cerevisiae deletion strains, locus YNL233W, strain BNI4, stronger effect = lower value 1.02 | S. cerevisiae deletion strains, locus YNL248C, strain rpa49, stronger effect = lower value 1.02 | S. cerevisiae deletion strains, locus YNL250W, strain rad50, stronger effect = lower value 0.978 | S. cerevisiae deletion strains, locus YNL271C, strain bni1, stronger effect = lower value 0.956 | S. cerevisiae deletion strains, locus YNL298W, strain CLA4, stronger effect = lower value 0.937 | S. cerevisiae deletion strains, locus YNL307C, strain MCK1, stronger effect = lower value 0.979 | S. cerevisiae deletion strains, locus YNL322C, strain KRE1 (second series), stronger effect = lower value 0.981 | S. cerevisiae deletion strains, locus YNL322C, strain KRE1, stronger effect = lower value 0.993 | S. cerevisiae deletion strains, locus YNR049C, strain mso1, stronger effect = lower value 0.993 | S. cerevisiae deletion strains, locus YNR052C, strain pop2, stronger effect = lower value 0.971 | S. cerevisiae deletion strains, locus YOL006C, strain TOP1, stronger effect = lower value 0.931 | S. cerevisiae deletion strains, locus YOL012C, strain htz1 0.86 | S. cerevisiae deletion strains, locus YOL147C, strain pex11, stronger effect = lower value 0.983 | S. cerevisiae deletion strains, locus YOR001W, strain rrp6, stronger effect = lower value 0.947 | S. cerevisiae deletion strains, locus YOR061W, strain CKA2, stronger effect = lower value 0.977 | S. cerevisiae deletion strains, locus YOR069W, strain VPS5, stronger effect = lower value 0.989 | S. cerevisiae deletion strains, locus YOR070C, strain gyp1, stronger effect = lower value 1 | S. cerevisiae deletion strains, locus YOR080W, strain dia2, stronger effect = lower value 0.972 | S. cerevisiae deletion strains, locus YOR083W, strain WHI5, stronger effect = lower value 0.969 | S. cerevisiae deletion strains, locus YOR106W, strain vam3, stronger effect = lower value 0.951 | S. cerevisiae deletion strains, locus YOR136W, strain idh2, stronger effect = lower value 1 | S. cerevisiae deletion strains, locus YOR144C, strain elg1, stronger effect = lower value 0.984 | S. cerevisiae deletion strains, locus YOR184W, strain ser1, stronger effect = lower value 0.921 | S. cerevisiae deletion strains, locus YOR231W, strain MKK1, stronger effect = lower value 0.952 | S. cerevisiae deletion strains, locus YOR265W, strain rbl2, stronger effect = lower value 0.99 | S. cerevisiae deletion strains, locus YOR270C, strain vph1, stronger effect = lower value 0.945 | S. cerevisiae deletion strains, locus YOR290C, strain snf2, stronger effect = lower value 1.03 | S. cerevisiae deletion strains, locus YOR316C, strain cot1, stronger effect = lower value 0.982 | S. cerevisiae deletion strains, locus YPL051W, strain arl3, stronger effect = lower value 1 | S. cerevisiae deletion strains, locus YPL055C, strain LGE1, stronger effect = lower value 1.01 | S. cerevisiae deletion strains, locus YPL078C, strain atp4, stronger effect = lower value 0.931 | S. cerevisiae deletion strains, locus YPL106C, strain sse1, stronger effect = lower value 0.993 | S. cerevisiae deletion strains, locus YPL240C, strain hsp82, stronger effect = lower value 1.01 | S. cerevisiae deletion strains, locus YPL241C, strain CIN2, stronger effect = lower value 0.993 | S. cerevisiae deletion strains, locus YPL256C, strain CLN2, stronger effect = lower value 0.936 | S. cerevisiae deletion strains, locus YPR119W, strain clb2, stronger effect = lower value 0.977 | S. cerevisiae deletion strains, locus YPR141C, strain kar3, stronger effect = lower value 0.97 | S. cerevisiae deletion strains, locus YPR163C, strain tif3, stronger effect = lower value 0.981 | S. cerevisiae deletion strains, locus YPR167C, strain met16, stronger effect = lower value 0.987 | S. cerevisiae deletion strains, strain wtn01, stronger effect = lower value 0.971 | S. cerevisiae strains, strain wild type, stronger effect = lower value 0.994
active: S. cerevisiae deletion strains, locus YKL009W, strain mrt4, stronger effect = lower value 0.807 | S. cerevisiae deletion strains, locus YLR262C, strain YPT6 (second series), stronger effect = lower value 0.795
